Measured values reported in the supplement of paper PMC8728848.
Many of the other results were omitted from the sample, so the strongest signals are more common in it than they were.

Columns and labels:
Experiment in all cases: glycan array binding signal (z-score within array); higher = stronger binding
Conditions in all cases: glycan notation: IUPAC condensed, linker removed
[1] = target: 4d8dNeu5Ac(a2-3)Gal(b1-4)Glc
In short: (§1)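 Arrays were curated from the Consortium for Functional Glycomics database, 3228 in total, and kept only where the protein sequence was available. Binding is expressed as a within-array Z-score. This score was averaged across arrays of the same protein sequence at different concentrations or buffers and across linkers, and negative values can be read as non-binding.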

[2] = target: 4dNeu5Ac(a2-3)Gal(b1-4)Glc
In short: as §1

[3] = target: Fuc(a1-2)Gal(b1-3)GlcNAc(b1-2)Man(a1-3)[Fuc(a1-2)Gal(b1-3)GlcNAc(b1-2)Man(a1-6)]Man(b1-4)GlcNAc(b1-4)GlcNAc
In short: as §1

[4] = target: Fuc(a1-2)Gal(b1-3)[Fuc(a1-4)]GlcNAc(b1-2)Man(a1-3)[Fuc(a1-2)Gal(b1-3)[Fuc(a1-4)]GlcNAc(b1-2)Man(a1-3)]Man(b1-4)GlcNAc(b1-4)GlcNAc
In short: as §1

[5] = target: Fuc(a1-2)[Gal(a1-3)]Gal(b1-3)GlcNAc
In short: as §1

[6] = target: Fuc(a1-2)[Gal(a1-3)]Gal(b1-4)GlcNAc(b1-3)[Fuc(a1-2)[Gal(a1-3)]Gal(b1-4)GlcNAc(b1-6)]GalNAc
In short: as §1

[7] = target: Fuc(a1-2)[GalNAc(a1-3)]Gal(b1-4)GlcNAc(b1-2)Man(a1-3)[Fuc(a1-2)[GalNAc(a1-3)]Gal(b1-4)GlcNAc(b1-2)Man(a1-6)]Man(b1-4)GlcNAc(b1-4)[Fuc(a1-6)]GlcNAc
In short: as §1

[8] = target: Fuc(a1-2)[GalNAc(a1-3)]Gal(b1-4)GlcNAc(b1-3)Gal(b1-4)GlcNAc
In short: as §1

[9] = target: Fuc(a1-2)[GalNAc(a1-3)]Gal(b1-4)[Fuc(a1-3)]GlcNAc(b1-3)GalNAc
In short: as §1

[10] = target: Fuc(a1-3)[Gal(b1-4)]GlcNAc(b1-3)[Fuc(a1-2)]Gal(b1-4)Glc
In short: as §1

Fuc(a1-4)GlcNAc = target: Fuc(a1-4)GlcNAc
In short: as §1

[11] = target: Gal(b1-3)Gal(b1-4)GlcNAc(b1-2)Man(a1-3)[Gal(b1-3)Gal(b1-4)GlcNAc(b1-2)Man(a1-6)]Man(b1-4)GlcNAc(b1-4)GlcNAc
In short: as §1

[12] = target: Gal(b1-3)GlcNAc(a1-6)Gal(b1-4)GlcNAc
In short: as §1

[13] = target: Gal(b1-3)GlcNAc(b1-3)Gal(b1-4)Glc
In short: as §1

[14] = target: Gal(b1-3)GlcNAc(b1-3)Gal(b1-4)[Fuc(a1-3)]GlcNAc(b1-6)[Gal(b1-3)GlcNAc(b1-3)]Gal(b1-4)Glc
In short: as §1

[15] = target: Gal(b1-3)[Fuc(a1-4)]GlcNAc(b1-2)Man(a1-3)[Gal(b1-3)[Fuc(a1-4)]GlcNAc(b1-2)Man(a1-6)]Man(b1-4)GlcNAc(b1-4)GlcNAc
In short: as §1

[16] = target: Gal(b1-3)[Fuc(a1-4)]GlcNAc(b1-3)Gal(b1-4)[Fuc(a1-3)]GlcNAc
In short: as §1

[17] = target: Gal(b1-3)[Fuc(a1-4)]GlcNAc(b1-3)Gal(b1-4)[Fuc(a1-3)]GlcNAc(b1-6)[Gal(b1-3)[Fuc(a1-4)]GlcNAc(b1-3)]Gal(b1-4)Glc
In short: as §1

[18] = target: Gal(b1-3)[Neu5Ac(a2-6)]GalNAc
In short: as §1

Gal(b1-4)Glc = target: Gal(b1-4)Glc
In short: as §1

[19] = target: Gal(b1-4)GlcNAc(b1-2)Man(a1-6)[GlcNAc(b1-2)Man(a1-3)]Man(b1-4)GlcNAc(b1-4)[Fuc(a1-6)]GlcNAc
In short: as §1

[20] = target: Gal(b1-4)GlcNAc(b1-2)Man(a1-6)[Man(a1-3)]Man(b1-4)GlcNAc(b1-4)[Fuc(a1-6)]GlcNAc
In short: as §1

[21] = target: Gal(b1-4)GlcNAc(b1-3)Gal(b1-4)GlcNAc(b1-2)Man(a1-3)[Gal(b1-4)GlcNAc(b1-3)Gal(b1-4)GlcNAc(b1-2)Man(a1-6)]Man(b1-4)GlcNAc(b1-4)[Fuc(a1-6)]GlcNAc
In short: as §1

[22] = target: Gal(b1-4)GlcNAc(b1-3)Gal(b1-4)GlcNAc(b1-3)Gal(b1-4)GlcNAc
In short: as §1

[23] = target: Gal(b1-4)GlcNAc(b1-3)Gal(b1-4)GlcNAc(b1-3)Gal(b1-4)GlcNAc(b1-3)Gal(b1-4)GlcNAc(b1-2)Man(a1-3)[Gal(b1-4)GlcNAc(b1-3)Gal(b1-4)GlcNAc(b1-3)Gal(b1-4)GlcNAc(b1-3)Gal(b1-4)GlcNAc(b1-2)Man(a1-6)]Man(b1-4)GlcNAc(b1-4)[Fuc(a1-6)]GlcNAc
In short: as §1

[24] = target: Gal(b1-4)GlcNAc(b1-3)Gal(b1-4)GlcNAc(b1-3)Gal(b1-4)GlcNAc(b1-3)Gal(b1-4)GlcNAc(b1-3)Gal(b1-4)GlcNAc(b1-2)[Gal(b1-4)GlcNAc(b1-3)Gal(b1-4)GlcNAc(b1-3)Gal(b1-4)GlcNAc(b1-3)Gal(b1-4)GlcNAc(b1-3)Gal(b1-4)GlcNAc(b1-6)]Man(a1-6)[Gal(b1-4)GlcNAc(b1-3)Gal(b1-4)GlcNAc(b1-3)Gal(b1-4)GlcNAc(b1-3)Gal(b1-4)GlcNAc(b1-3)Gal(b1-4)GlcNAc(b1-2)Man(a1-3)]Man(b1-4)GlcNAc(b1-4)[Fuc(a1-6)]GlcNAc
In short: as §1

[25] = target: Gal(b1-4)GlcNAc(b1-3)[Fuc(a1-3)GlcNAc(b1-6)]Gal(b1-4)Glc
In short: as §1

[26] = target: Gal(b1-4)GlcNAc(b1-3)[Fuc(a1-3)[Gal(b1-4)]GlcNAc(b1-6)]Gal(b1-4)Glc
In short: as §1

[27] = target: Gal(b1-4)GlcNAc(b1-6)[Gal(b1-3)]GalNAc
In short: as §1

[28] = target: Gal3S(b1-3)[Fuc(a1-4)]GlcNAc
In short: as §1

B1: CLEC5A (Homo sapiens), Q9NY25 (protein)
chain: MNWHMIISGLIVVVLKVVGMTLFLLYFPQIFNKSNDGFTTTRSYGTVSQIFGSSSPSPNGFITTRSYGTVCPKDWEFYQARCFFLSTSESSWNESRDFCKGKGSTLAIVNTPEKLKFLQDITDAEKYFIGLIYHREEKRWRWINNSVFNGNVTNQNQNFNCATIGLTKTFDAASCDISYRRICEKNAK
[1]
  glycan array binding signal (z-score): -0.32
[2]
  glycan array binding signal (z-score): -0.32
[3]
  glycan array binding signal (z-score): 0.119
[4]
  glycan array binding signal (z-score): 0.282
[5]
  glycan array binding signal (z-score): -0.016
[6]
  glycan array binding signal (z-score): 2
[7]
  glycan array binding signal (z-score): 0.189
[8]
  glycan array binding signal (z-score): 0.56
[9]
  glycan array binding signal (z-score): 2.38
[10]
  glycan array binding signal (z-score): -0.32
Fuc(a1-4)GlcNAc
  glycan array binding signal (z-score): 11.1
[11]
  glycan array binding signal (z-score): 2.62
[12]
  glycan array binding signal (z-score): -0.327
[13]
  glycan array binding signal (z-score): -0.282
[14]
  glycan array binding signal (z-score): -0.154
[15]
  glycan array binding signal (z-score): 1.69
[16]
  glycan array binding signal (z-score): -0.037
[17]
  glycan array binding signal (z-score): -0.32
[18]
  glycan array binding signal (z-score): -0.023
Gal(b1-4)Glc
  glycan array binding signal (z-score): -0.243
[19]
  glycan array binding signal (z-score): -0.031
[20]
  glycan array binding signal (z-score): 4.98
[21]
  glycan array binding signal (z-score): 0.05
[22]
  glycan array binding signal (z-score): 0.076
[23]
  glycan array binding signal (z-score): 1.88
[24]
  glycan array binding signal (z-score): 0.25
[25]
  glycan array binding signal (z-score): -0.199
[26]
  glycan array binding signal (z-score): -0.031
[27]
  glycan array binding signal (z-score): -0.196
[28]
  glycan array binding signal (z-score): 0.015
